This note sets out measurements from article PMC7819943, “Rice protein-binding microarrays: a tool to detect cis-acting elements near promoter regions in rice”.

Whole data set: some 68,000 sequences, median “fluorescence intensity (a.u.)” near 9,100, cut for the highest 2% near 16,000. The list comes from a sample in which the highest values are over-represented; it also holds similar and randomly drawn sequences.

Sequence of OsWRKY34 (Q0JBA9 entry or part of it): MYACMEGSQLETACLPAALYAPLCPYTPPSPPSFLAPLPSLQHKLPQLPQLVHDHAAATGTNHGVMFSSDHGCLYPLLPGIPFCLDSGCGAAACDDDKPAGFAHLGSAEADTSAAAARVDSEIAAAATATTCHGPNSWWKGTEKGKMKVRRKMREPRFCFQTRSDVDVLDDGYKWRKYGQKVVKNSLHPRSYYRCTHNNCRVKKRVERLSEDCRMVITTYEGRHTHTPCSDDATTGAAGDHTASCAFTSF

This assay addresses OsWRKY34 (Oryza sativa, UniProt Q0JBA9 1-250). The assay is described as follows: protein-binding microarray (RPBM); PBS, 2% BSA, 51.3 ng/ul salmon testes DNA, 50 uM zinc acetate, 200 nM TF, 25 C, 1 h; high values mean tight binding. The note with it: protein: recombinant; tags: N-terminal polyhistidine and DsRed monomer fusion (pET32a); label: CyDye5-dUTP incorporated in the synthesized complementary strand; 3' TTTTT single-stranded linker to array surface; dsDNA, one strand shown. The gist of the method:
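An Axon 4000B scanner gave the binding signal as per-feature fluorescence intensity in arbitrary units. This followed washing of a custom Agilent array that had been incubated for 1 h at 25 °C with 200 nM protein in PBS, 2% BSA, salmon testes DNA and 50 µM zinc acetate. The proteins were transcription factors fused at the N-terminus to polyhistidine and DsRed, expressed in E. coli BL21-CodonPlus and purified on Ni–NTA.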
For “ATACCGTGATTGGGATTACCTGTGACCTTGCCTATTTGACCGGAGTCACCTAGTGCAG”, the binding signal was 9120 fluorescence intensity (a.u.).
The value for “TTCTTTCCTTACGATTTTTGCTCCTGCTCTAGTTCTTGTTCGGAGTCACCTAGTGCAG” was 8140 fluorescence intensity (a.u.).
The value for “TTGGGAGGGATGGGGCGGTGGTTAGGGGATGAGCGGAGGACGGAGTCACCTAGTGCAG” was 13200 fluorescence intensity (a.u.); that for “TTCATATCTGCTTTTTCCTATATATGTGTGTGTGACTGCACGGAGTCACCTAGTGCAG” was 9710 fluorescence intensity (a.u.).
The value for “CTGTATGGCCACCGTCGCAGCTCGTCCTACACGTTTCTCACGGAGTCACCTAGTGCAG” was 10600 fluorescence intensity (a.u.).
For “GAGCATCACAAGTCGCGACCTCACAGGGAGGGGCGGCGGCCGGAGTCACCTAGTGCAG”, the binding signal is 9060 fluorescence intensity (a.u.).
Under “AGGACGATGGGCGCGATGGGATTTGTTCTTGACTGTTTTACGGAGTCACCTAGTGCAG” stands 12000 fluorescence intensity (a.u.).
Turning to “TCGTTCGTTGGTTTGTTTTTTTTTTCTTTTCTCGCGTACACGGAGTCACCTAGTGCAG”, the binding signal is 11600 fluorescence intensity (a.u.).
The value for “TTTGCAGGTTTCGTTTGCATTTGCGGGGCGGGCATATATGCGGAGTCACCTAGTGCAG” was 21600 fluorescence intensity (a.u.); that for “CCGTATTTTAATGCACGACACCTTTGACTTTTTGATAAACCGGAGTCACCTAGTGCAG” was 9990 fluorescence intensity (a.u.).
Consider “ATACCCGATCTCATTATTATGAACCAGTTATGTAATAACACGGAGTCACCTAGTGCAG”, for which the binding signal is 8020 fluorescence intensity (a.u.).
Turning to “TCTTACTTGCATGTGAACACCTCTTTGTCGGTTTTTCCATCGGAGTCACCTAGTGCAG”, the binding signal was 10400 fluorescence intensity (a.u.).
On to “TCTATTTTATTTGGGTGGGGATAGTTTTAGTGGGAATTTGCGGAGTCACCTAGTGCAG”, for which the binding signal was 24200 fluorescence intensity (a.u.).
As to “GAGGTGGTGGAGGAGGAGGCCAGGGGTTCGTTGGCGGCGGCGGAGTCACCTAGTGCAG”, the binding signal was 8840 fluorescence intensity (a.u.).
In the case of “GGTTGTAGGTGGAGGAGGAGGAGGGGCGGTTCCGGAGTTTCGGAGTCACCTAGTGCAG”, the binding signal was 22600 fluorescence intensity (a.u.).
Under “CCTGACGTGCTTCACCTCACCTGCTCATTTTTTATTTCCCCGGAGTCACCTAGTGCAG” stands 17300 fluorescence intensity (a.u.); under “GTGGGGTTGGAGGAGGGAGGGAGCTAGCTATAGTTGCTAGCGGAGTCACCTAGTGCAG”, 9980 fluorescence intensity (a.u.); under “ACTGTCGTGCCACAGTGGACGTGTGCGGCAGGTGAAGCACCGGAGTCACCTAGTGCAG”, 49100 fluorescence intensity (a.u.).
The value for “GACGCGGCGCAGTGCAACCAACAAACCGGGGCGGGCGGGGCGGAGTCACCTAGTGCAG” was 11800 fluorescence intensity (a.u.); that for “GCAGTACACTGATACGATACAATCGTTGACTGTTTCAGGACGGAGTCACCTAGTGCAG” was 9230 fluorescence intensity (a.u.).
In the case of “CAAATGGCCCACCTGTCCTAGCTTGGCCCGGCCCGGGCACCGGAGTCACCTAGTGCAG”, the binding signal is 8680 fluorescence intensity (a.u.).
Under “CATATACTCTATCCGTTTCTAAATATTTGACGCCGTTGACCGGAGTCACCTAGTGCAG” stands 16200 fluorescence intensity (a.u.); under “GCATCCTAACATCCCGCCGAAGGACCTTTTCAACCTCATCCGGAGTCACCTAGTGCAG”, 8300 fluorescence intensity (a.u.); under “CACACTGTGCACGCCATTCTTATCTTGTCTAGCTTCATCTCGGAGTCACCTAGTGCAG”, 16600 fluorescence intensity (a.u.).
Turning to “TACTACTCTCGTGTGGCAAAATTTTGTCTTAGTTCTTGAACGGAGTCACCTAGTGCAG”, the binding signal is 8100 fluorescence intensity (a.u.).
The value for “CCCCGCTCGCGGCCCGGTCGCGCCAAACATCGTCCGACTCCGGAGTCACCTAGTGCAG” was 9010 fluorescence intensity (a.u.).
In the case of “GCTGTCGTTGAATTTTTGTTTGTTTTCTTGGCGTGTTGCACGGAGTCACCTAGTGCAG”, the binding signal is 13300 fluorescence intensity (a.u.).
Under “CTGCAATCTAGCCATCTGTTATCTATCCATGCATCGATGTCGGAGTCACCTAGTGCAG” stands 8120 fluorescence intensity (a.u.).
The value for “TACGAGGAGGGCCCATGCGTCGGTGGGTAGGGTGAAAAGACGGAGTCACCTAGTGCAG” was 8690 fluorescence intensity (a.u.); that for “GCCTTCTCCATCTCTCTGCTTCTTTTGTTTGTTTTTCTTTCGGAGTCACCTAGTGCAG” was 13000 fluorescence intensity (a.u.); that for “GAACTGCTCCCTCCATCCATAAATATTTGACGCCGTTGACCGGAGTCACCTAGTGCAG” was 11900 fluorescence intensity (a.u.).
Under “CCTTGGGCTGTTTTACCATGGTTTTTGCACACGTGGATGACGGAGTCACCTAGTGCAG” stands 10100 fluorescence intensity (a.u.); under “ATCATCCATATCCAGCTATACTATACTACTCGATCCCTTCCGGAGTCACCTAGTGCAG”, 10200 fluorescence intensity (a.u.).
For the sequence “GCTGTTTCCTGGAGGTTCCATCCATGCTATCCTGTGCTCGCGGAGTCACCTAGTGCAG”, the binding signal is 8470 fluorescence intensity (a.u.).
Under “AATCTGACTGAAGTATGTACTTTGTGTTGACCAATTTGGCCGGAGTCACCTAGTGCAG” stands 10200 fluorescence intensity (a.u.); under “GGGATTTGGTGGCTGCTCGCCTCTCGCGTTTCTTTTGCTGCGGAGTCACCTAGTGCAG”, 10200 fluorescence intensity (a.u.).
Regarding “TCAGTGGACTCGGTTCTGTTTTTTTGTCACTCCACTGGCACGGAGTCACCTAGTGCAG”, the binding signal is 9610 fluorescence intensity (a.u.).
As for “GGATATCCGGTTTTGTGGTTGGGTGACGATTTTGTAATTCCGGAGTCACCTAGTGCAG”, the binding signal was 9010 fluorescence intensity (a.u.).
Take “GTTACCCCGATTAGTTAGTTTATGTTGTACATGCTGTTGACGGAGTCACCTAGTGCAG”: the binding signal was 11000 fluorescence intensity (a.u.).
As for “ATCTCTTTTGCATTTGTTCGTCCCTTTCGTTTTCAACTTGCGGAGTCACCTAGTGCAG”, the binding signal is 9290 fluorescence intensity (a.u.).
The value for “GGGCGGAGCGGGGCGGAGGGAGAGGAGGGAGAGGAGGGAGCGGAGTCACCTAGTGCAG” was 8480 fluorescence intensity (a.u.).
The value for “AAGGATATAAGGGTGGTTGAGGGGTAGAATAGGAAGAAATCGGAGTCACCTAGTGCAG” was 9360 fluorescence intensity (a.u.).
